Records with an inconclusive call do not appear. Entries that show only a call come without a potency. A number with no mark means an inactive call. Activity calls are given as the source filed them. Calls follow the shape of the full dose curve.
Potency is read from the fitted curve at half-maximal effect.

Thyrotropin receptor (Homo sapiens), sequence (P16473 whole entry, looked up): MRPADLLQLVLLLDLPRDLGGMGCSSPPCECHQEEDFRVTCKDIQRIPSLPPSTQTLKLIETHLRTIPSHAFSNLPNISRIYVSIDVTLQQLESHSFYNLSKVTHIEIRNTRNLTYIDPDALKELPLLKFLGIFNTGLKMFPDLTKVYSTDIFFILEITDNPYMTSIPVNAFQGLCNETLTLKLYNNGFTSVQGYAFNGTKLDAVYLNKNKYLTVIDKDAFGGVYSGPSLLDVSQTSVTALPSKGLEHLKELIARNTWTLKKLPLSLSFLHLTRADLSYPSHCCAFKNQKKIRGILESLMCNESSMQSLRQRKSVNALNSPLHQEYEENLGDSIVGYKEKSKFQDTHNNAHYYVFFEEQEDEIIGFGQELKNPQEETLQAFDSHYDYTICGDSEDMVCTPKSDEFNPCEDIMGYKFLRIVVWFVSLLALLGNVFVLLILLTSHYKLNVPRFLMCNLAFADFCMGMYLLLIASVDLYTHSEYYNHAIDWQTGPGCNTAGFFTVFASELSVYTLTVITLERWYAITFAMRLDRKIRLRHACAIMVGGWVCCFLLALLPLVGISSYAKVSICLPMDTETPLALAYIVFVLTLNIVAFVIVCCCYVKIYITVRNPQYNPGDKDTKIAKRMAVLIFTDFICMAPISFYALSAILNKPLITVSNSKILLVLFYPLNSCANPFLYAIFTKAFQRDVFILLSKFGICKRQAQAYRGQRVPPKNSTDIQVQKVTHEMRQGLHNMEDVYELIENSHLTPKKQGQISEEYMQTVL

The target of this experiment is Thyrotropin receptor (Homo sapiens) (UniProt P16473). The experiment in a line: qHTS assay to identify small molecule antagonists of the thyroid stimulating hormone receptor (TSHR) signaling pathway (AID 1259385). Also: nearly all actives have a fitted effect of over 20% in size. To be noted: TSHR-HEK293 cAMP HTRF, TSH-stimulated antagonist mode; series mostly up to 92.4 µM; activity change, negative = inhibition: at the top concentration. The source says:
U.S. Tox21 Program National Center for Advancing Translational Sciences [NCATS] NIH Chemical Genomics Center [NCGC] U.S. Environmental Protection Agency [EPA] National Institutes of Environmental Health Sciences [NIEHS] National Toxicology Program [NTP] U.S. Food and Drug Administration [FDA] Tox21 Assay Overview: TSHR is the receptor for thyrotropin (thyroid stimulating hormone or TSH), a member of the glycoprotein hormone family. TSH is released by the anterior pituitary gland and is the main regulator of thyroid gland growth and development. Upon binding circulating thyrotropin, a G-protein signal cascade activates adenylyl cyclase and […] cAMP concentration is increased. cAMP is a key second messenger involved extensively in cellular signal transduction pathways associated with the majority of G-protein coupled receptors (GPCRs). The activation of these GPCRs by neurotransmitters, lipids, nucleotides, peptides and hormones results in the activation or the inhibition of plasma membrane-bound adenylate cyclase through heterotrimeric G-proteins. A cell-based TSHR assay can be used to screen chemical compounds that modulate TSHR either in agonist or antagonist mode.
Tox21 Assay Protocol Summary: TSHR-Hek293 cells were dispensed at 800 cells/4uL/well in 1536-well white plates using a Multidrop dispenser. After the assay plates were incubated at a 37C/5% CO2 incubator for 18 hrs, 23 nL of compounds dissolved in DMSO, positive controls or DMSO only was transferred to the assay plate by a pin tool, followed by 1 ul medium containing Ro20-1724. For the antagonist mode screening, 1 uL of TSH was added on the top of the cell/compound mixtures to achieve a final agonist concentration of 1.5 ng/mL. After 30 min of incubation at room temperature, 2.5 ul/well of cAMP-d2 and 2.5 ul/well of anti-cAMP-cryptate were added respectively into the assay plates using a Flying Reagent Dispenser. The plates were incubated at room temperature for 1 hr. The fluorescence intensity in the plates was measured using an Envision plate reader. Each test compound was measured at 15 concentrations and in triplicates.
(In general: Quantitative high-throughput screening tests each substance at several concentrations.)
For `O=C(c1ccccc1)c1ccc(O)cc1O`, the Potency result was “inactive”. Still for that read-out and setting: then `CC(=O)C1(C)CC2=C(CCCC2(C)C)CC1C` (stereo not given), with 43.3 µM (active); and `C=CC(C)(CCC=C(C)C)OC(C)=O` (stereo not given), with “inactive”; and `CC(C)OC(=O)C(C)(C)Oc1ccc(C(=O)c2ccc(Cl)cc2)cc1`, with 26.6 µM (active). For `COc1ccccc1/C=C/C=O`, the “activity change, negative = inhibition” value is 6.93%. For the compound `O=C1OC2(c3cc(Br)c(O)c(Br)c3Oc3c2cc(Br)c(O)c3Br)c2c(Cl)c(Cl)c(Cl)c(Cl)c21`, the “activity change, negative = inhibition” value is -6.21% [at 42.5 µM].

As for `COc1c(Cl)c(Cl)c(Cl)c(Cl)c1Cl`, the “activity change, negative = inhibition” value was -9.3%. `CNCCCC12CCC(c3ccccc31)c1ccccc12`: the “activity change, negative = inhibition” value is 7.52% [at 42.5 µM]. For `CCCCCCCCCC(=O)OC`, the Potency result was “inactive”. Regarding `CCC(C)CO` (stereo not given), the “activity change, negative = inhibition” value was 5.39%. With `CC(C)OC=O`, the Potency entry was “inactive”. On to `CC(=O)O[C@]1(C(C)=O)CC[C@H]2[C@@H]3C=C(Cl)C4=CC(=O)[C@@H]5C[C@@H]5[C@]4(C)[C@H]3CC[C@@]21C`, for which the Potency entry was “inactive”. Regarding `COc1cc([C@@H]2c3cc4c(cc3[C@H](O)[C@H]3COC(=O)[C@H]23)OCO4)cc(OC)c1OC`, the Potency entry is “inactive”. Take `c1ccc(Nc2ccccc2)cc1`: the Potency result was “inactive”. Take `O=C1c2cccc(O)c2C(=O)c2c(O)cccc21`: the Potency entry is “inactive”.

For `Cn1cnc([N+](=O)[O-])c1Sc1ncnc2nc[nH]c12`, the “activity change, negative = inhibition” value is 3.86% [at 42.5 µM]. As for `CCCc1c(OCCCCc2nn[nH]n2)ccc(C(C)=O)c1O`, the Potency entry was “inactive”.

In the case of `O=[N+]([O-])c1ccc2c(c1)Cc1ccccc1-2`, the Potency entry was “inactive”. Consider `CCC(C)c1ccccc1O` (stereo not given), for which the Potency entry is “inactive”.

For the compound `CN1C(C(=O)Nc2ccccn2)=C(O)c2ccccc2S1(=O)=O`, the Potency result was “inactive”. On to `CCCCCCCCCCCO`, for which the Potency result is “inactive”. Turning to `CCCC(=O)O`, the “activity change, negative = inhibition” value is -1.09%.

Regarding `O=C(Nc1ccc([N+](=O)[O-])cc1Cl)c1cc(Cl)ccc1O`, the Potency entry is “inactive”.

Regarding `Nc1ccc(Cl)cc1Cl`, the Potency entry was “inactive”. With `CCCCOCCOCCO`, the Potency entry was “inactive”. As for `O=CCc1ccccc1`, the Potency result was “inactive”.

Turning to `OC1CCCCCCCCCCC1`, the Potency result was “inactive”. With `CC(=O)c1ccccn1`, the Potency result was “inactive”. Regarding `C[Si](C)(C)O[Si](C)(C)C`, the “activity change, negative = inhibition” value was 0.677%. In the case of `COc1ccc(OC)c(C(O)CNC(=O)CN)c1` (stereo not given), the Potency result is “inactive”.

`CC1=CC2C3CC(C=C3C)C2C1` (stereo not given): the Potency entry was “inactive”. Consider `COc1ccc(C(=O)CC(=O)c2ccc(C(C)(C)C)cc2)cc1`, for which the Potency result was “inactive”. Turning to `CC(=O)Oc1ccccc1C(=O)Nc1ncc([N+](=O)[O-])s1`, the Potency entry is “inactive”. Regarding `c1ccncc1`, the Potency result is “inactive”.

Consider `O=P(O)(O)O`, for which the Potency result is “inactive”. On the same count and under the same terms, then `CCOC(=O)C(C#N)=C(c1ccccc1)c1ccccc1`, with “inactive”; and `COC(=O)C1=C(C)NC(C)=C(C(=O)OCCN(C)Cc2ccccc2)C1c1cccc([N+](=O)[O-])c1` (stereo not given), with “inactive”; and `CCCCC(CC)COP(=O)(OCC(CC)CCCC)OCC(CC)CCCC` (stereo not given), with “inactive”. For the compound `Cc1c(C(N)=O)cc([N+](=O)[O-])cc1[N+](=O)[O-]`, the Potency entry was “inactive”. As for `O=C(OCc1ccccc1)c1ccccc1O`, the Potency entry was “inactive”.

Values taken from PubChem BioAssay (Tox21).
